Screening data as filed in PubChem.
SMARCA2 activ – increases SMARCA2 function in MMTV reporter cells | hit rate 1% among 370,000 | activation, % at 9.1 µM | MG213 cells, MMTV-luciferase reporter, dexamethasone, overnight | AID 652017; in the data active means activation above about 7.8%;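 further: 0% = vehicle wells and 100% = reference activator wells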
hcDAF12 agonist – activates DAF-12 receptor from parasite H. contortus; HEK293 hcDAF-12 lit1-tk-luc reporter, luminescence; 0% DMSO, 100% Δ7-dafachronic acid; activation, % at 6.8 µM; hit rate 1.4% among 370,000;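 active means activation above the mean of all tested compounds plus 3 SD, cut at about 5.5% in these data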;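 further: 100% = response to 3 µM Δ7-dafachronic acid high control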
hgDAF-12 ag – activates the H. glycines DAF-12 receptor ligand-binding domain. HEK293 GAL4-hgDAF12 UAS-luciferase reporter, agonist luminescence; normalized to butyrate control. activation, % at 6.8 µM. hit rate 1.8% among 370,000. AID 687014;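 active means activation above a cutoff set at the mean of all screened compounds plus 3 SD, cut at about 10% in these data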;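 further: 0% = DMSO wells and 100% = sodium butyrate wells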
DAX1 inh-1 – blocks DAX1 repression of SF-1 activated StAR promoter | inhibition, % at 6.8 µM | hit rate 1.1% among 370,000 | HEK293T StAR-luciferase reporter, SF-1/DAX-1 repression relief;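 active means inhibition above the mean over all tested compounds plus 3 SD, cut at about 3.6% in these data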;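 further: 0% = DAX-1 cells with DMSO and 100% = cells lacking DAX-1 with DMSO; higher inhibition means more luminescence from relief of DAX-1 repression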
DAX1 inh-2 – inhibits human nuclear receptor DAX1; AID 504766; hit rate 0.99% among 340,000; inhibition, % at 6.75 µM; HEK293 Gal4-DAX1 luciferase reporter, luminescence;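 active means inhibition above the mean over all tested compounds plus 3 SD, cut at about 4.2% in these data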;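 further: 0% = DAX1-transfected cells with DMSO and 100% = empty-vector control cells with DMSO; inhibition shows as a rise in luminescence from relieved DAX1 repression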
Target sequence (P51843 207-470 limits assumed): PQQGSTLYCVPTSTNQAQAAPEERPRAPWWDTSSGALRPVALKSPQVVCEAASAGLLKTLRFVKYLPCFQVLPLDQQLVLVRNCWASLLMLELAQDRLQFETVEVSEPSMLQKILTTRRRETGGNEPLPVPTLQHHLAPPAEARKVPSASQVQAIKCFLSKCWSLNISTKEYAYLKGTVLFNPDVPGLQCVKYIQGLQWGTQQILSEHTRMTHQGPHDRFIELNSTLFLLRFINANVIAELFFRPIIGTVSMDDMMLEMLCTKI
ssDAF-12 act – S. stercoralis DAF-12 activation, primary screen | HEK293 ssDAF-12/GRIP1 lit1-tk-luc reporter, luminescence; % of 3 µM dafachronic acid response | activation, % at 6.8 µM | hit rate 1% among 370,000;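 active means activation above the mean over all tested compounds plus 3 SD, cut at about 0.9% in these data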;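 further: 0% = DMSO-only wells and 100% = 3 µM delta7-dafachronic acid wells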
The depositor's hits bear a star; · = no result shown. Only some compounds are listed: those with a hit (about 4.8% of all), similar ones and a draw of the others.

SMILES	SMARCA2 activ	hcDAF12 agonist	hgDAF-12 ag	DAX1 inh-1	DAX1 inh-2	ssDAF-12 act
O=C(Nc1nnc(-c2cccnc2)s1)c1cccs1	-1.7	1.0	5.8	0.2	-1.3	-1.6
COc1ccc(C(=O)/C(=C/N(C)C)S(=O)(=O)c2ccccc2)cc1	6.1	2.9	12.1*	2.2	0.7	-0.5
Cc1ccc2c(c1)N(CC(=O)NCCCN1CCCCC1C)C(=O)c1cccnc1O2 (stereo not given)	1.5	-0.5	0.6	0.1	0.7	-0.6
Cc1ccc(-n2ncc3c(=O)n(CC(=O)N(C)C)cnc32)cc1C	0.3	0.9	4.4	0.1	0.8	0.1
Clc1ccccc1CSc1nc2ccncc2[nH]1	2.1	3.5	12.0*	2.9	-0.6	-0.2
COCc1cc(N2CCN(C(=O)OC(C)(C)C)C[C@H]2C)ccc1N1CCN(Cc2ccccc2)[C@@H](C)C1	-4.4	-1.7	2.9	-0.8	·	-1.4
Nc1c(C(=O)CSc2nc3ccccc3o2)c(=O)[nH]c(=O)n1C1CC1	0.1	-1.6	-6.2	4.4*	-1.7	-1.3
COC(=O)[C@]1(CC(C)C)NC=C(C(=O)c2ccccc2)[C@@H]1c1cccc(C(F)(F)F)c1	-0.3	0.8	2.9	0.1	·	-1.2
O=C(CCCC1=NS(=O)(=O)c2ccccc2N1)N1CCN(c2ccccc2Cl)CC1	4.0	-2.0	-3.0	-1.5	·	-0.6
Cc1c(-c2cc(Br)ccc2O)nc2cc3c(cc2c1C)OCO3	-0.3	0.4	4.6	-0.4	4.3*	-0.7
CC(C)[C@H](NC(=O)C1CC1)C(=O)N1CCC[C@H]1C(=O)NCc1ccccc1	-2.3	0.4	-1.3	0.7	·	-0.7
CCCCCCn1cc(CN2CC=CS2(=O)=O)nn1	-5.4	-1.2	5.0	0.2	·	-2.0
CC(=O)Nc1cc2nc3ccccc3oc-2cc1=O	0.2	-1.6	-4.7	-2.5	·	-0.9
COc1ccc(OC)c(CN2C(=O)CN(S(C)(=O)=O)CC2(C)c2nnnn2C2CCCC2)c1 (stereo not given)	-1.9	2.0	-0.7	-0.7	·	-1.5
O=[N+]([O-])c1ccc(NN=Cc2ccc(O)cc2)nc1	-0.2	4.2	12.7*	1.5	6.0*	-0.8
O=C(Cn1c(-c2cncs2)nc2ccccc21)N1CCOCC1	0.8	-1.8	1.2	-0.8	·	-0.9
CC(C)(C)c1ccc(C(=O)NCCN2CCCC2)cc1	1.2	0.7	2.2	0.4	1.3	1.1*
COC(=O)C1=C(C)N(Cc2ccc(C(F)(F)F)cc2)C(=NCc2ccccc2)NC1c1cccc(Cl)c1 (stereo not given)	-8.2	4.6	-0.6	-0.1	·	-0.8
CC(=O)N1c2cc(S(=O)(=O)N3CCN(c4ccccc4F)CC3)c(Br)cc2CC1C (stereo not given)	-3.9	-1.7	-2.7	-2.1	·	-1.2
Cc1ccc(Cn2cc(CN3[C@H](C)COc4cc(Br)ccc4S3(=O)=O)nn2)cc1	2.1	-1.9	-1.2	-0.8	·	-1.5
CC1CCC/C(=N/Nc2nc3ccccc3s2)C1 (stereo not given)	-3.0	6.4*	-0.5	3.1	5.3*	0.4
Cc1c(/C=C/C(=O)c2ccccc2O)cnn1C	0.4	4.0	13.2*	2.6	4.5*	0.1
CCOC(=O)c1c(CN2CCN(C)CC2)n(-c2ccccc2)c2cc(Br)c(O)cc12	-2.6	-1.9	-0.8	0.2	1.9	-1.7
C/C(=N\NC(=O)C1CCCC1)c1ccc(NC(=O)C(F)(F)F)cc1	-1.2	0.6	3.8	-0.8	·	-0.6
O=C(c1ccccc1)c1cnc(Nc2ccccc2Cl)s1	·	·	·	·	6.8*	·
NC(=O)CCn1c(C(=O)c2cccc([N+](=O)[O-])c2)c2ccccc2[n+]1[O-]	0.8	2.9	0.9	0.7	0.3	1.1*
O=C(Cc1ccc2cccnc2c1)c1ccc(O)cc1O	4.5	2.8	10.7*	1.9	-0.4	-0.4
Cc1ccc(C(=O)N/C(=C\c2ccco2)C(=O)NCC2CCCO2)cc1C (stereo not given)	0.0	0.7	1.5	1.1	0.7	-1.5
Cc1cc(OC(C)C(=O)NCC2CCC(C(=O)O)CC2)c2c(C)c(Cc3ccccc3)c(=O)oc2c1 (stereo not given)	3.1	-1.1	-3.5	0.8	6.6*	-0.6
Cn1cccc1C(=O)NC(=O)CSc1nc2ccccc2s1	-1.6	4.5	4.4	1.4	-0.5	1.0*
